Hits are enriched below; roughly 7.5% of the tested compounds scored in any of these assays.
KinaseGlo FLuc = Kinase-Glo luciferase inhibition (counter-screen); Potency, µM (titrated, usually from 38.3 µM), for the others: top-dose activity change, negative = inhibition, most hits filed as inhibitors; Kinase-Glo luciferase, ATP luminescence, 8 min; Q27757; AID 1379; 200,000 compounds, 0.28% hits; also: % is scaled to controls: 0 for no effect and ±100 for the full control effect; nearly all actives have a fitted effect of over 60% in size
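Light output from Kinase-Glo luciferase with luciferin and 10 uM ATP in 50 mM imidazole pH 7.2, KCl, MgCl2, Tween 20, BSA; compound pin-delivered, 8-min ambient incubation, then luminescence read.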
NPC1 promoter act = activators of NPC1 promoter; 320,000 compounds, 2.4% hits; AID 485313; Potency, µM (top dose mostly 9.22 µM), inactives show top-dose activation, actives largely listed as activators; Huh7 NPC1 promoter luciferase reporter, 24 h; also: % of control where 0% means no effect; nearly all actives have a fitted effect of over 60% in size
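Luciferase expression driven by the NPC1 promoter was measured in stably transfected Huh7 cells after a 24 h compound incubation, using a luciferase reagent and a luminescence read.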
FLuc modulator = inhibits or activates purified firefly luciferase, miR-21 counter-screen; P08659; Potency, µM (doses to about 57.5 µM), for inactives: at the highest dose activity change, negative = inhibition, usual class: inhibitors; 360,000 compounds, 6.9% hits; AID 588342; purified FLuc, Km substrates, luminescence inhibition;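 also: plate controls were vehicle for no effect and reference inhibitor for full effect; nearly all actives have a fitted effect of over 55% in size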
Target sequence (P08659 whole entry, looked up): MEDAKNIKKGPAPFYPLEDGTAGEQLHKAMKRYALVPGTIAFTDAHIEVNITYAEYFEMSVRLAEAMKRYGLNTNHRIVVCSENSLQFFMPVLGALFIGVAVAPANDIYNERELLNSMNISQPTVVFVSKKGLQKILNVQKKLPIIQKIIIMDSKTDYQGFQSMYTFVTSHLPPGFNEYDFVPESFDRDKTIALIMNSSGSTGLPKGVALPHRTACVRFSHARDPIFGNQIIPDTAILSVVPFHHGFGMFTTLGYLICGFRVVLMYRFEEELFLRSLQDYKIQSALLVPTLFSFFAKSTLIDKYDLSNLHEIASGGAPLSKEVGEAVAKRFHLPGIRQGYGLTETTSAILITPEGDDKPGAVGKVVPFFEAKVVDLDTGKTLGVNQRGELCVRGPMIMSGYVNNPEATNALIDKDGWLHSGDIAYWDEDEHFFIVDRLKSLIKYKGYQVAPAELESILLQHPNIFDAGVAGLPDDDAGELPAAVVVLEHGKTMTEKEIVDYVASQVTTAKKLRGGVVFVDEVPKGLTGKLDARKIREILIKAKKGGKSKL
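Purified P. pyralis luciferase, 10 nM final, with Km-level 10 uM D-luciferin and 10 uM ATP in 50 mM Tris acetate pH 7.5, 10 mM Mg acetate, 0.01% Tween-20, 0.05% BSA; 6-point qHTS titration about 60 µM downward; luminescence read.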
ELG1 genotoxic = induces genotoxicity in HEK293T cells with luciferase-tagged ELG1; HEK293T ELG1-luciferase reporter, luminescence, 16 h; Potency, µM (highest dose often 46 µM), for the others: top-dose activity change, positive = activation, actives largely listed as activators; 330,000 compounds, 1.3% hits; AID 504466; also: % of control where 0% means no effect; nearly all actives have a fitted effect of over 60% in size
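HEK293T cells expressing luciferase-tagged ELG1 were treated with compound or DMSO for 16 hr at 37°C. Luciferase activity was then read after 30 min with ONE-Glo at room temperature; rising signal flags genetic stress.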
SMN2 splice up = increases expression of the SMN2 splice variant | Potency, µM (titrated, usually from 46.1 µM), inactives show at the highest dose activity change, positive = activation, actives largely listed as activators | HEK293 SMN2-luciferase splicing reporter, luminescence, 30-36 h | AID 1458 | 210,000 compounds, 2.8% hits; also: % of control where 0% means no effect; nearly all actives have a fitted effect of over 55% in size
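HEK293 cells carry an SMN2 minigene-luciferase reporter in which exon 7 inclusion puts luciferase in frame. Cells were seeded at 2000 cells/well, attached for 10-12 hours, then exposed to compounds for 30-36 hours at 37C before ONE-Glo luminescence.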
Rab9 promoter act = activators of Rab9 promoter; AID 485297; Huh7 Rab9 promoter-luciferase reporter, luminescence, 24 h; 320,000 compounds, 2.8% hits; Potency, µM (titrated, usually from 9.22 µM), inactives show top-dose activation, negative = inhibition, actives largely listed as activators; also: % of control where 0% means no effect; nearly all actives have a fitted effect of over 60% in size
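Stable Rab9-luc Huh7, 1500 cells/well, 2 h settle; cmpd in DMSO, 24 h, 37 °C/5% CO2; luciferase reagent 10 min RT; luminescence.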
The depositor's hits bear a star; [ ] = remark or other dose. Calls follow the shape of the dose curve; as a rule, active = well fitted curve in the direction sought with a large enough effect; inconclusive = small, poorly fitted or top-dose-only effect, or another doubt; inactive = no such curve, though single readings can be large; an effect the other way counts as inactive or inconclusive. Potency is read from the fitted curve at half-maximal effect.

Results for COc1cccc(-c2cc(C(=O)O)no2)c1 ?
KinaseGlo FLuc: 16%; NPC1 promoter act: -1%; FLuc modulator: inconclusive; ELG1 genotoxic: -2%; SMN2 splice up: -2%; Rab9 promoter act: -2%

How did Cc1cccc(NC(=O)/C(C#N)=C/c2ccccc2Cl)n1 do in these assays?
NPC1 promoter act: 0%; FLuc modulator: 6µM*; ELG1 genotoxic: 1%; Rab9 promoter act: -3%

Results for COCC(=O)N1CCC[C@@]2(CCN(C(=O)Nc3cccc(F)c3)C2)C1 ?
KinaseGlo FLuc: -1%; SMN2 splice up: 4%

How did O=C(CSc1ncc(-c2ccc(Cl)cc2)[nH]1)Nc1ccccc1F do in these assays?
FLuc modulator: inconclusive; SMN2 splice up: -13%

How did COc1cc(Cl)c(NC(=O)CCS(=O)(=O)c2ccc3c(c2)NC(=O)CO3)c(OC)c1 do in these assays?
FLuc modulator: 0%

What do the screens show for `CCN(CC)C(=O)N1c2ccccc2C=Cc2ccccc21`?
KinaseGlo FLuc: 0%; NPC1 promoter act: -4%; FLuc modulator: 1%; ELG1 genotoxic: -10%; SMN2 splice up: 4µM*; Rab9 promoter act: 5%

How did Cc1ccc(N=Nc2c(C)[nH]n(C(N)=S)c2=O)cc1 do in these assays?
KinaseGlo FLuc: -2%; NPC1 promoter act: inconclusive; FLuc modulator: 2.7µM*; ELG1 genotoxic: 16µM*; SMN2 splice up: 18µM*; Rab9 promoter act: 3.2µM*

How did COc1ccc(C2=NN(C(=O)c3ccco3)C(c3ccco3)C2)cc1OC (stereo not drawn) do in these assays?
NPC1 promoter act: -1%; FLuc modulator: 15µM*; ELG1 genotoxic: -5%; Rab9 promoter act: 3%

How did COC(=O)c1sccc1-c1ccc(C(=O)Nc2ccccc2)o1 do in these assays?
KinaseGlo FLuc: -4%; NPC1 promoter act: 3.5µM*; FLuc modulator: 7.6µM*; ELG1 genotoxic: inconclusive; SMN2 splice up: inconclusive; Rab9 promoter act: 2.2µM*

Results for Cc1cc(C=C2C(=O)c3ccccc3C2=O)c(C)n1-c1cccc(C(=O)O)c1 ?
KinaseGlo FLuc: -25%; NPC1 promoter act: 29%; FLuc modulator: 4.8µM*; ELG1 genotoxic: 26%; SMN2 splice up: -26%; Rab9 promoter act: 2.5µM*

Results for CCOC(=O)c1cccc(NC(=O)/C=C/c2ccc([N+](=O)[O-])cc2)c1 ?
KinaseGlo FLuc: 1%; NPC1 promoter act: 3%; FLuc modulator: 2.7µM*; ELG1 genotoxic: 2%; SMN2 splice up: -56%; Rab9 promoter act: 8%

What do the screens show for `COc1ccc(-c2ccc(SCC(=O)N3CCOCC3)nn2)cc1OC`?
KinaseGlo FLuc: -9%; NPC1 promoter act: 22%; FLuc modulator: 15µM*; ELG1 genotoxic: inconclusive; SMN2 splice up: -22%; Rab9 promoter act: 4%

How did Cc1ccc(-c2cc(N)n(-c3ccc(F)cc3)n2)cc1 do in these assays?
KinaseGlo FLuc: -5%; NPC1 promoter act: inconclusive; FLuc modulator: 9.5µM*; ELG1 genotoxic: 23µM*; SMN2 splice up: 13µM*; Rab9 promoter act: 3.5µM*

How did CSc1ncccc1C(=O)Nc1ccc2nc(C)sc2c1 do in these assays?
NPC1 promoter act: 23%; FLuc modulator: 17µM*; ELG1 genotoxic: 12%; Rab9 promoter act: 1%

How did COc1ccc(Cl)cc1NC(=O)CN(C)S(=O)(=O)c1ccc(Br)s1 do in these assays?
FLuc modulator: -13%; SMN2 splice up: -8%

How did Cc1cccc(-n2c(=O)c3c(c4cc(C)ccc4n3C)n(Cc3ccccc3F)c2=O)c1 do in these assays?
FLuc modulator: 1%

How did C(=N\Nc1ccccc1)/c1ccc(N2CCOCC2)cc1 do in these assays?
KinaseGlo FLuc: -3%; NPC1 promoter act: 3.2µM*; FLuc modulator: 7.6µM*; ELG1 genotoxic: inconclusive; SMN2 splice up: 18µM*; Rab9 promoter act: 2.8µM*

How did O=C(Nc1ccccc1C(=O)NCc1ccco1)Nc1cccc2ccccc12 do in these assays?
KinaseGlo FLuc: 0%; NPC1 promoter act: -5%; FLuc modulator: -20%; ELG1 genotoxic: -4%; SMN2 splice up: 3%; Rab9 promoter act: -4%

What do the screens show for `CSc1cccc(NC(=O)c2cnn3ccccc23)c1`?
NPC1 promoter act: 2.5µM*; FLuc modulator: 4.3µM*; ELG1 genotoxic: inconclusive; Rab9 promoter act: 2µM*

What do the screens show for `CCOC(=O)Cn1nc(NC(=O)c2ccc(C(=O)OC)cc2)cc1C`?
NPC1 promoter act: inconclusive; FLuc modulator: 11µM*; ELG1 genotoxic: 18%; Rab9 promoter act: 17%

Results for CCC(/C=C1\Sc2ccc(OC)cc2N1CCO)=C\c1sc2ccc(OC)cc2[n+]1CCO ?
KinaseGlo FLuc: 10µM*; NPC1 promoter act: -4%; FLuc modulator: 15µM*; ELG1 genotoxic: -11%; SMN2 splice up: -74%; Rab9 promoter act: -9%

Results for O=c1oc(-c2cccs2)nc2sc3c(c12)CCCCC3 ?
KinaseGlo FLuc: -7%; NPC1 promoter act: inconclusive; FLuc modulator: 1.2µM*; ELG1 genotoxic: 1%; SMN2 splice up: 16µM*; Rab9 promoter act: inconclusive

What do the screens show for `CC1CCN(C2=NC(=O)/C(=C/c3cccc(O)c3)S2)CC1`?
NPC1 promoter act: -6%; FLuc modulator: inconclusive; ELG1 genotoxic: 12%; Rab9 promoter act: -6%

Results for Cc1cc(OCC(=O)Nc2ccc3c(c2)OCCO3)ccc1Cl ?
KinaseGlo FLuc: -2%; NPC1 promoter act: 1%; FLuc modulator: 19µM*; ELG1 genotoxic: 17%; SMN2 splice up: -9%; Rab9 promoter act: 4%

How did O=C1N=C(N2CCCCC2)S/C1=C\c1ccncc1 do in these assays?
NPC1 promoter act: -4%; FLuc modulator: -9%; ELG1 genotoxic: -6%; Rab9 promoter act: -6%

How did CCNCCC(=O)N1c2ccccc2Sc2ccc(C(F)(F)F)cc21 do in these assays?
NPC1 promoter act: -1%; FLuc modulator: -8%; ELG1 genotoxic: -1%; Rab9 promoter act: -7%

How did CC(=O)c1cccc(NC(=O)CSc2ccc(-c3ccc4c(c3)OCO4)nn2)c1 do in these assays?
KinaseGlo FLuc: -13%; NPC1 promoter act: 27%; FLuc modulator: inconclusive; ELG1 genotoxic: -3%; SMN2 splice up: 12%; Rab9 promoter act: inconclusive

Results for CCCCN1C(=O)Nc2ccccc2S1=O (stereo not drawn) ?
KinaseGlo FLuc: -4%; NPC1 promoter act: -3%; FLuc modulator: -2%; ELG1 genotoxic: -1%; SMN2 splice up: 0%; Rab9 promoter act: -5%

What do the screens show for `CC(=O)c1cc2c(cc1NC(=O)c1ccco1)OCCO2`?
KinaseGlo FLuc: 5%; NPC1 promoter act: -6%; FLuc modulator: 0%; ELG1 genotoxic: 0%; SMN2 splice up: 15%; Rab9 promoter act: -5%

What do the screens show for `Clc1ccccc1-c1nnc(-c2cccs2)o1`?
KinaseGlo FLuc: -25%; NPC1 promoter act: 2.2µM*; FLuc modulator: 9.5µM*; ELG1 genotoxic: inconclusive; SMN2 splice up: 11µM*; Rab9 promoter act: 1.3µM*

Screening data as filed in PubChem.
